Screening data as filed in PubChem BioAssay.
KB-V1 MDR tox: KB-V1 MDR subline cytotoxicity; 3.4% of 400,000 active; Potency, µM (titrated, usually from 46.1 µM), usual class: cytotoxic; KB-V1 MDR cells viability, CellTiter-Glo, 72 h; AID 1347076; also: nearly all actives have a fitted effect of over 60% in size
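In this primary screen, KB-V1 cells overexpressing P-gp are incubated with library compounds (lowest to highest concentration) for 72 h at 37 degrees C before a luminescent ATP viability read.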
SW480 rereplic: inducers of DNA re-replication in SW480 colon cancer cells | SW480 DNA re-replication, Hoechst DNA content imaging, 48 h | Potency, µM (top dose mostly 46.1 µM), hits mostly activators | 1.8% of 340,000 active; also: nearly all actives have a fitted effect of over 55% in size
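DNA re-replication was detected as more nuclei of elevated Hoechst intensity after 48 hr exposure to compound (23 nL pinned per well of 250 cells).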
HT1080 IDH1KD tx: HT-1080 IDH1 knockdown cell toxicity (counter line); HT-1080 IDH1 knockdown viability, ATP luminescence, 48 h; 2% of 360,000 active; Potency, µM (doses to about 46.1 µM), hits mostly cytotoxic
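Using the IDH1-knockdown HT-1080 line run in the same batch and compound series as the NT line, viability after 48 h at 37 °C was determined by CellTiter-Glo luminescence and expressed as % activity.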
MCF10A rerep: DNA re-replication induction in MCF 10a cells; AID 624296; MCF 10A DNA re-replication, Hoechst nuclear intensity, 48 h; Potency, µM (highest dose often 46.1 µM), usual class: activators; 2.9% of 350,000 active; also: nearly all actives have a fitted effect of over 50% in size
HT1080NT lethal: kills 2HG-producing HT-1080-NT fibrosarcoma cells; HT-1080-NT fibrosarcoma viability, CellTiter-Glo ATP luminescence, 48 h; Potency, µM (top dose mostly 46.1 µM), most hits filed as cytotoxic; 1.6% of 360,000 active;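 also: NT is the 2HG producing partner of a matched IDH1 knockdown line; nearly all actives have a fitted effect of over 55% in size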
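Toxicity toward the 2HG-producing NT line was scored as %Activity, normalised to DMSO and no-cell wells, from CellTiter-Glo luminescence after 48 hours' treatment.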
KB-3-1 tox: KB-3-1 parental cell cytotoxicity; KB-3-1 viability, CellTiter-Glo ATP luminescence, 72 h; Potency, µM (doses to about 46.1 µM), most hits filed as cytotoxic; 1.4% of 400,000 active; also: nearly all actives have a fitted effect of over 60% in size
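Here the drug-naive KB-3-1 line serves as comparator for MDR sub-line selectivity; cells received compound titrations, 72 h at 37 °C, then CellTiter-Glo readout.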
Each line names hits and unclear results; the compound was inactive in the other large screens. This is a sample that favours compounds with a hit; in the whole collection about 7.9% have one here. Calls follow the shape of the dose curve; as a rule, active = well fitted curve in the direction sought with a large enough effect; inconclusive = small, poorly fitted or top-dose-only effect, or another doubt; inactive = no such curve, though single readings can be large; an effect the other way counts as inactive or inconclusive.

Cc1ccn(-c2ccc([N+](=O)[O-])cc2)n1	SW480 rereplic 20.6µM
CN1C[C@@H]2C[C@H]1CN2c1cc2c(cc1F)c(=O)c(C(=O)O)cn2C1CC1	none (no result: KB-V1 MDR tox, HT1080 IDH1KD tx, HT1080NT lethal, KB-3-1 tox)
COc1ccc2sc(-c3ccc(N(C)C)cc3)c(C#CC(C)(C)O)c2c1	SW480 rereplic 2.06µM, HT1080 IDH1KD tx inconclusive, HT1080NT lethal inconclusive
COc1ccc(Cl)c2sc(NC(=O)C3=COCCO3)nc12	SW480 rereplic 5.2µM, HT1080 IDH1KD tx inconclusive, HT1080NT lethal inconclusive
Cc1ccc(C)n1CCN1CCN(CC(=O)Nc2ccc(S(N)(=O)=O)cc2)CC1	none
COc1ccc(C(=O)c2cc([N+](=O)[O-])ccc2N2CCN(C)CC2)cc1	KB-V1 MDR tox 6.5µM, SW480 rereplic inconclusive, HT1080 IDH1KD tx 5.2µM, MCF10A rerep 8.2µM, HT1080NT lethal 2.6µM, KB-3-1 tox 2.9µM
CNc1nc(NCc2ccccc2)c2ccccc2n1	HT1080 IDH1KD tx inconclusive, MCF10A rerep inconclusive, HT1080NT lethal inconclusive, KB-3-1 tox inconclusive
CCN(CC)S(=O)(=O)c1cc(NC(=O)c2ccccc2OCc2c(C)noc2C)ccc1C	KB-V1 MDR tox 7.3µM
COc1ccccc1N1CCN(C(c2ccc(Cl)cc2)c2nnnn2C(C)(C)C)CC1 (configuration not stated)	KB-V1 MDR tox 18µM, KB-3-1 tox inconclusive
Cc1ccc(C(C(=O)NCC2CCCO2)N(Cc2ccccc2)C(=O)c2ccc(-c3ccccc3)[nH]2)o1 (configuration not stated)	SW480 rereplic inconclusive, HT1080 IDH1KD tx inconclusive, MCF10A rerep inconclusive
O=C(NCc1ccco1)C1CC(c2cc(C(F)(F)F)cc(C(F)(F)F)c2)=NO1 (configuration not stated)	KB-V1 MDR tox 10µM, SW480 rereplic 13µM, HT1080 IDH1KD tx 2.6µM, MCF10A rerep 6.5µM, HT1080NT lethal 5.8µM, KB-3-1 tox 4.1µM
CC12CCC(O)CC1=CCC1C2CCC2(C)C1CCC21CCC(=O)O1 (configuration not stated)	KB-V1 MDR tox 20.6µM, MCF10A rerep inconclusive, KB-3-1 tox inconclusive
Cc1ccc(NC(=O)CCCn2nc(C)c3c(C)n(-c4ccccc4)nc3c2=O)cc1Cl	none (no result: SW480 rereplic, HT1080 IDH1KD tx, MCF10A rerep, HT1080NT lethal)
CCCc1cc(=O)[nH]c(SCC(=O)Nc2nc(-c3ccccc3)cs2)n1	none
O=C(CC1OC(=O)c2ccccc21)Nc1cc(Cl)ccc1N1CCOCC1 (configuration not stated)	none
CC(C)=CCC/C(C)=C/CNC(=O)C[C@H]1C[C@H](C(=O)N(C(C)C)C(C)C)[C@@]2(C)c3[nH]c4cc(-c5ccco5)ccc4c3CCN2C1=O	KB-V1 MDR tox inconclusive, HT1080 IDH1KD tx inconclusive, MCF10A rerep inconclusive, HT1080NT lethal inconclusive, KB-3-1 tox inconclusive
CCOC(=O)c1cc(-c2ccccc2)n(-c2cccc(C(=O)NC(C)(C)C)c2)c1C	none (no result: SW480 rereplic, HT1080 IDH1KD tx, MCF10A rerep, HT1080NT lethal)
O=C(NCCN1CCN(c2ccccc2)CC1)c1cccn2c(=O)c3ccccc3nc12	KB-V1 MDR tox inconclusive
Cc1cc(C)nc(/N=C(\N)Nc2ccc(OCCC(C)C)cc2)n1	KB-V1 MDR tox inconclusive, HT1080 IDH1KD tx 23.1µM, MCF10A rerep inconclusive, HT1080NT lethal 14.6µM, KB-3-1 tox inconclusive
Cc1ccc(S(=O)(=O)NCc2ccccc2)cc1C(=O)N1CCCCC1	none
O=C1/C(=C/c2ccc(F)cc2)SC(=S)N1Nc1ncc(C(F)(F)F)cc1Cl	SW480 rereplic inconclusive, MCF10A rerep 3.7µM
CC1=C(C(=O)Nc2cc(C(=O)NCc3ccccc3)ccc2C)SCCO1	KB-V1 MDR tox 20.6µM, HT1080 IDH1KD tx inconclusive, HT1080NT lethal inconclusive (no result: SW480 rereplic, MCF10A rerep)
COc1cc(NC(=S)N2CCCC(CO)C2)cc(OC)c1 (configuration not stated)	none
Cc1cc(NC2CCCCC2)nc(NCc2ccccc2)n1	SW480 rereplic 15µM, HT1080 IDH1KD tx inconclusive, MCF10A rerep inconclusive, HT1080NT lethal inconclusive, KB-3-1 tox inconclusive
O=c1cc(CN2CCN(c3ccc(F)cc3)CC2)c2cc3c(cc2o1)CCCC3	KB-V1 MDR tox inconclusive, KB-3-1 tox inconclusive
O=C1C(=O)c2c(C(=O)c3ccccc3)coc2-c2ccccc21	KB-V1 MDR tox 21µM, SW480 rereplic inconclusive, HT1080 IDH1KD tx inconclusive, MCF10A rerep 21µM, KB-3-1 tox inconclusive
CCOC(=O)c1sc(=S)n(-c2ccc(OC)cc2)c1C	MCF10A rerep inconclusive
O=C(NNc1nccc(C(F)(F)F)n1)Nc1cccc(Cl)c1	none
COc1ccc(C2c3ccc4ccccc4c3Oc3ncn(CCN(C)C)c(=N)c32)cc1 (configuration not stated)	KB-V1 MDR tox inconclusive, SW480 rereplic inconclusive, HT1080 IDH1KD tx inconclusive, MCF10A rerep 20.6µM, HT1080NT lethal inconclusive, KB-3-1 tox inconclusive
Cc1ccc(N2C(=O)c3n[nH]c(C)c3C2c2cccnc2)cc1 (configuration not stated)	none
O=C1CC(N2CCN(c3ccccc3)CC2)C(=O)N1c1ccc2c(c1)OCCO2 (configuration not stated)	none
C/C=C\C(=O)N(CC)c1ccccc1C	none (no result: KB-V1 MDR tox, HT1080 IDH1KD tx, HT1080NT lethal, KB-3-1 tox)
O=C(/C=C/c1ccco1)Nc1nnc(-c2ccco2)s1	KB-V1 MDR tox inconclusive, SW480 rereplic inconclusive, MCF10A rerep 5.8µM, KB-3-1 tox inconclusive
Cn1c(=O)n(C)c2cc(NS(=O)(=O)c3ccc(Cl)cc3)c(NCc3ccccc3)cc21	KB-3-1 tox inconclusive (no result: SW480 rereplic, HT1080 IDH1KD tx, MCF10A rerep, HT1080NT lethal)
Cc1cccc(OCCN2CSC(=S)N(C)C2)c1	KB-V1 MDR tox 10µM, SW480 rereplic inconclusive, HT1080 IDH1KD tx inconclusive, MCF10A rerep 5.8µM, HT1080NT lethal 18µM, KB-3-1 tox 8.2µM
O=C(N/N=C/c1cccc(Oc2ccccc2)c1)c1cccc(Br)c1	SW480 rereplic inconclusive, MCF10A rerep inconclusive
N#Cc1c(-c2ccc(Cl)cc2)n(O)c2ccccc12	KB-V1 MDR tox 3.7µM, SW480 rereplic 8.2µM, HT1080 IDH1KD tx 15µM, MCF10A rerep 3.7µM, HT1080NT lethal 10µM, KB-3-1 tox 7.3µM
CCOc1ccc(CCNC(=O)Cc2ccc(NC(=O)C3=C(C)OCCS3)cc2)cc1	none
CCc1cc(C(=O)N/N=C/c2ccc(OC)cc2)c2ccccc2n1	KB-V1 MDR tox inconclusive, SW480 rereplic inconclusive, HT1080 IDH1KD tx inconclusive, MCF10A rerep 16µM, HT1080NT lethal inconclusive, KB-3-1 tox inconclusive
O=C(Nc1ncc2c(n1)-c1ccccc1OC2)c1cccc([N+](=O)[O-])c1	none
CCCc1cc(C(=O)N/N=C/c2ccc(C)o2)c2ccccc2n1	KB-V1 MDR tox inconclusive, SW480 rereplic inconclusive, HT1080 IDH1KD tx 21µM, MCF10A rerep inconclusive, HT1080NT lethal inconclusive, KB-3-1 tox inconclusive
Cc1ccc(N2C(=O)c3n[nH]c(C)c3C2c2ccc(Cl)cc2)cc1 (configuration not stated)	none (no result: SW480 rereplic, HT1080 IDH1KD tx, MCF10A rerep, HT1080NT lethal)
CCn1cc(CN2CCCC(C(=O)Nc3cccc(-c4cc5ccccc5[nH]4)c3)C2)cn1 (configuration not stated)	KB-V1 MDR tox inconclusive, SW480 rereplic inconclusive, HT1080 IDH1KD tx inconclusive, MCF10A rerep inconclusive, HT1080NT lethal 16µM
COc1cc(C(=O)Nc2ccccc2C(=O)Nc2ccccn2)cc(OC)c1OC	KB-V1 MDR tox 6.5µM, SW480 rereplic 23µM, MCF10A rerep inconclusive, KB-3-1 tox 8.2µM
O=S(=O)(c1ccc(F)cc1)N1CCN(C(=S)NC2CC2)CC1	SW480 rereplic 0.581µM
O=C1C2C3C=CC(CO)(O3)C2C(=O)N1c1ccccc1-c1ccccc1 (configuration not stated)	SW480 rereplic 10µM, HT1080 IDH1KD tx 1.6µM, MCF10A rerep 7.3µM, HT1080NT lethal 3.2µM
Cc1ccccc1Cn1cc(C)c(=O)[nH]c1=O	KB-V1 MDR tox inconclusive
NC(=O)N/N=C/c1cn(-c2ccccc2)nc1-c1cccnc1	none
O=[N+]([O-])c1ccc(CS(=O)c2ccccc2)cc1 (configuration not stated)	KB-V1 MDR tox inconclusive
CCc1ccc(S(=O)(=O)c2nnn3c2nc(NC2CCCCCC2)c2sccc23)cc1	none (no result: SW480 rereplic, HT1080 IDH1KD tx, MCF10A rerep, HT1080NT lethal)
